Assay results published in PubChem BioAssay AID1159580 (chemical genetic matrix, 2015).
About 2,000 (36%) of roughly 5,500 compounds were called active. About 18% were inconclusive and are not listed. Rule as the data show it: active = normalized growth mostly below about 0.91 (no sharp cut-off); inconclusive = no clear call, values can overlap the other calls; inactive = mostly above about 0.92. This is one part of the list.

Test: chemical genetic growth profiling, strain panel (AID 1159580);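 also: tested at 20 µM; growth read once vehicle control cultures reached saturation at 30 °C; 1 = growth at the plate median or of vehicle wells; lower values mean less growth of the strain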
Details: growth OD

Measured: normalized growth

C[C@]12CCC(=O)C=C1C=CC1C2CC[C@@]2(C)C1CC[C@@]2(O)CCC(=O)O (some centres not stated)
inactive: S. cerevisiae deletion strains, locus YJR075W, strain HOC1, stronger effect = lower value 0.991 | S. cerevisiae deletion strains, locus YKL009W, strain mrt4, stronger effect = lower value 0.962 | S. cerevisiae deletion strains, locus YKL068W, stronger effect = lower value 0.995 | S. cerevisiae deletion strains, locus YKL085W, strain MDH1 (second series), stronger effect = lower value 0.993 | S. cerevisiae deletion strains, locus YKL085W, strain MDH1, stronger effect = lower value 0.993 | S. cerevisiae deletion strains, locus YKL160W, strain elf1, stronger effect = lower value 0.996 | S. cerevisiae deletion strains, locus YKL190W, strain CNB1, stronger effect = lower value 1.01 | S. cerevisiae deletion strains, locus YKR001C, strain vps1, stronger effect = lower value 0.98 | S. cerevisiae deletion strains, locus YKR026C, strain gcn3, stronger effect = lower value 1.03 | S. cerevisiae deletion strains, locus YKR091W, strain srl3, stronger effect = lower value 1.01 | S. cerevisiae deletion strains, locus YLL001W, strain dnm1, stronger effect = lower value 1.01 | S. cerevisiae deletion strains, locus YLL026W, stronger effect = lower value 1 | S. cerevisiae deletion strains, locus YLL041C, strain sdh2, stronger effect = lower value 1.01 | S. cerevisiae deletion strains, locus YLR027C, strain aat2, stronger effect = lower value 1.01 | S. cerevisiae deletion strains, locus YLR039C, strain RIC1, stronger effect = lower value 0.986 | S. cerevisiae deletion strains, locus YLR058C, strain SHM2, stronger effect = lower value 0.994 | S. cerevisiae deletion strains, locus YLR102C, strain apc9, stronger effect = lower value 0.999 | S. cerevisiae deletion strains, locus YLR113W, strain HOG1, stronger effect = lower value 1.06 | S. cerevisiae deletion strains, locus YLR221C, strain rsa3, stronger effect = lower value 1.01 | S. cerevisiae deletion strains, locus YLR258W, strain gsy2, stronger effect = lower value 1.02 | S. cerevisiae deletion strains, locus YLR262C, strain YPT6 (second series), stronger effect = lower value 0.93 | S. cerevisiae deletion strains, locus YLR262C, strain YPT6, stronger effect = lower value 0.983 | S. cerevisiae deletion strains, locus YLR268W, strain sec22, stronger effect = lower value 0.929 | S. cerevisiae deletion strains, locus YLR320W, strain mms22, stronger effect = lower value 1.01 | S. cerevisiae deletion strains, locus YLR330W, strain CHS5, stronger effect = lower value 1.02 | S. cerevisiae deletion strains, locus YLR342W, strain FKS1 (second series), stronger effect = lower value 1.05 | S. cerevisiae deletion strains, locus YLR342W, strain FKS1, stronger effect = lower value 0.995 | S. cerevisiae deletion strains, locus YLR357W, strain rsc2, stronger effect = lower value 1.01 | S. cerevisiae deletion strains, locus YLR370C, strain arc18, stronger effect = lower value 1.02 | S. cerevisiae deletion strains, locus YLR371W, strain rom2, stronger effect = lower value 0.985 | S. cerevisiae deletion strains, locus YLR384C, strain iki3, stronger effect = lower value 1.02 | S. cerevisiae deletion strains, locus YLR418C, strain cdc73, stronger effect = lower value 0.977 | S. cerevisiae deletion strains, locus YML016C, strain PPZ1, stronger effect = lower value 0.99 | S. cerevisiae deletion strains, locus YML032C, strain rad52, stronger effect = lower value 0.978 | S. cerevisiae deletion strains, locus YML120C, strain ndi1, stronger effect = lower value 1.02 | S. cerevisiae deletion strains, locus YML124C, strain tub3, stronger effect = lower value 0.996 | S. cerevisiae deletion strains, locus YMR058W, strain fet3, stronger effect = lower value 1.02 | S. cerevisiae deletion strains, locus YMR078C, strain ctf18, stronger effect = lower value 0.979 | S. cerevisiae deletion strains, locus YMR125W, strain sto1, stronger effect = lower value 1.04 | S. cerevisiae deletion strains, locus YMR129W, stronger effect = lower value 1.03 | S. cerevisiae deletion strains, locus YMR205C, strain PFK2, stronger effect = lower value 1.05 | S. cerevisiae deletion strains, locus YMR223W, strain ubp8, stronger effect = lower value 1.01 | S. cerevisiae deletion strains, locus YMR231W, strain pep5, stronger effect = lower value 1.02 | S. cerevisiae deletion strains, locus YMR263W, strain SAP30, stronger effect = lower value 0.988 | S. cerevisiae deletion strains, locus YMR307W, strain GAS1, stronger effect = lower value 1.01 | S. cerevisiae deletion strains, locus YNL067W, strain RPL9B, stronger effect = lower value 0.969 | S. cerevisiae deletion strains, locus YNL071W, strain lat1, stronger effect = lower value 1.01 | S. cerevisiae deletion strains, locus YNL128W, strain TEP1, stronger effect = lower value 0.995 | S. cerevisiae deletion strains, locus YNL153C, strain GIM3, stronger effect = lower value 0.977 | S. cerevisiae deletion strains, locus YNL183C, strain NPR1, stronger effect = lower value 0.995 | S. cerevisiae deletion strains, locus YNL209W, strain ssb2, stronger effect = lower value 1.02 | S. cerevisiae deletion strains, locus YNL233W, strain BNI4, stronger effect = lower value 0.99 | S. cerevisiae deletion strains, locus YNL248C, strain rpa49, stronger effect = lower value 1.04 | S. cerevisiae deletion strains, locus YNL250W, strain rad50, stronger effect = lower value 0.993 | S. cerevisiae deletion strains, locus YNL271C, strain bni1, stronger effect = lower value 0.986 | S. cerevisiae deletion strains, locus YNL298W, strain CLA4, stronger effect = lower value 0.984 | S. cerevisiae deletion strains, locus YNL307C, strain MCK1, stronger effect = lower value 0.989 | S. cerevisiae deletion strains, locus YNL322C, strain KRE1 (second series), stronger effect = lower value 1.02 | S. cerevisiae deletion strains, locus YNL322C, strain KRE1, stronger effect = lower value 1 | S. cerevisiae deletion strains, locus YNR049C, strain mso1, stronger effect = lower value 1.02 | S. cerevisiae deletion strains, locus YNR052C, strain pop2, stronger effect = lower value 0.996 | S. cerevisiae deletion strains, locus YOL006C, strain TOP1, stronger effect = lower value 0.951 | S. cerevisiae deletion strains, locus YOL012C, strain htz1 1.54 | S. cerevisiae deletion strains, locus YOL147C, strain pex11, stronger effect = lower value 0.989 | S. cerevisiae deletion strains, locus YOR001W, strain rrp6, stronger effect = lower value 1 | S. cerevisiae deletion strains, locus YOR061W, strain CKA2, stronger effect = lower value 0.995 | S. cerevisiae deletion strains, locus YOR069W, strain VPS5, stronger effect = lower value 0.985 | S. cerevisiae deletion strains, locus YOR070C, strain gyp1, stronger effect = lower value 1.03 | S. cerevisiae deletion strains, locus YOR080W, strain dia2, stronger effect = lower value 1.02 | S. cerevisiae deletion strains, locus YOR083W, strain WHI5, stronger effect = lower value 0.965 | S. cerevisiae deletion strains, locus YOR106W, strain vam3, stronger effect = lower value 1.01 | S. cerevisiae deletion strains, locus YOR136W, strain idh2, stronger effect = lower value 0.987 | S. cerevisiae deletion strains, locus YOR144C, strain elg1, stronger effect = lower value 0.994 | S. cerevisiae deletion strains, locus YOR184W, strain ser1, stronger effect = lower value 0.977 | S. cerevisiae deletion strains, locus YOR231W, strain MKK1, stronger effect = lower value 1.05 | S. cerevisiae deletion strains, locus YOR265W, strain rbl2, stronger effect = lower value 1.02 | S. cerevisiae deletion strains, locus YOR270C, strain vph1, stronger effect = lower value 1.05 | S. cerevisiae deletion strains, locus YOR290C, strain snf2, stronger effect = lower value 1.02 | S. cerevisiae deletion strains, locus YOR316C, strain cot1, stronger effect = lower value 0.995 | S. cerevisiae deletion strains, locus YPL051W, strain arl3, stronger effect = lower value 1 | S. cerevisiae deletion strains, locus YPL055C, strain LGE1, stronger effect = lower value 1.02 | S. cerevisiae deletion strains, locus YPL078C, strain atp4, stronger effect = lower value 1.01 | S. cerevisiae deletion strains, locus YPL106C, strain sse1, stronger effect = lower value 1.01 | S. cerevisiae deletion strains, locus YPL240C, strain hsp82, stronger effect = lower value 1.02 | S. cerevisiae deletion strains, locus YPL241C, strain CIN2, stronger effect = lower value 1 | S. cerevisiae deletion strains, locus YPL256C, strain CLN2, stronger effect = lower value 1.1 | S. cerevisiae deletion strains, locus YPR119W, strain clb2, stronger effect = lower value 0.994 | S. cerevisiae deletion strains, locus YPR141C, strain kar3, stronger effect = lower value 0.982 | S. cerevisiae deletion strains, locus YPR163C, strain tif3, stronger effect = lower value 0.991 | S. cerevisiae deletion strains, locus YPR167C, strain met16, stronger effect = lower value 0.995 | S. cerevisiae deletion strains, strain wtn01, stronger effect = lower value 0.953 | S. cerevisiae strains, strain wild type, stronger effect = lower value 1
